Laboratory results as given in paper PMC7819943, “Rice protein-binding microarrays: a tool to detect cis-acting elements near promoter regions in rice”.
Whole data set: some 39,000 sequences, median “fluorescence intensity (a.u.)” near 4,300, cut for the highest 2% near 39,000. The full list was thinned out, with the highest values kept by preference.

What follows are sequences tested against T1, OsSMF1 (Oryza sativa, UniProt Q6ZLB0 1-436) (assay: protein-binding microarray (RPBM); PBS, 2% BSA, 51.3 ng/ul salmon testes DNA, 50 uM zinc acetate, 200 nM TF, 25 C, 1 h; high values mean tight binding). Details: protein: recombinant; tags: N-terminal polyhistidine and DsRed monomer fusion (pET32a); chain copies: 2; label: CyDye5-dUTP incorporated in the synthesized complementary strand; 3' TTTTT single-stranded linker to array surface; dsDNA, one strand shown.
T1 sequence: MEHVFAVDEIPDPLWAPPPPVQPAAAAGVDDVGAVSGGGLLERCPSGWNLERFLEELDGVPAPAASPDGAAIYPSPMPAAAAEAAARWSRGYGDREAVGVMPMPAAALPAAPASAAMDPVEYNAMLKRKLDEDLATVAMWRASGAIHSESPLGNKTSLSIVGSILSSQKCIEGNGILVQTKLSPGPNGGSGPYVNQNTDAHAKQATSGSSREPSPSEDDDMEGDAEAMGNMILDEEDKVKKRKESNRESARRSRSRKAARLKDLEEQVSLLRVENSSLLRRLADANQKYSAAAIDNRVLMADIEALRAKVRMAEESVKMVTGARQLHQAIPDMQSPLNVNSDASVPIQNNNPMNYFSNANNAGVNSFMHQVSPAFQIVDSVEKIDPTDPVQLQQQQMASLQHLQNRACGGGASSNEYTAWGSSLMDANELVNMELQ
Method in brief: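 The binding signal for each feature is its fluorescence intensity in arbitrary units. An Axon 4000B scanner was used to read a custom Agilent array that had been made double-stranded with Cy5-dUTP primer extension, blocked with 2% BSA, incubated at 25 °C for 1 h with 200 nM protein in PBS, 2% BSA, salmon testes DNA and 50 µM zinc acetate, and washed. The protein was an N-terminal polyhistidine–DsRed transcription factor fusion from E. coli BL21-CodonPlus, purified on Ni–NTA.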

Sequence | binding signal
GTCGGCCCATGAATATGCTGACGTCACTTTTGAGCCCACTCGGAGTCACCTAGTGCAG | 36600 fluorescence intensity (a.u.)
CACACCCTTACTGTAGCTATCACTGCACAAAGCCAAAACCCGGAGTCACCTAGTGCAG | 43600 fluorescence intensity (a.u.)
GCCAGGTGGGCTGGCGCTGAGTGTCCCACGGTCAGCGCCACGGAGTCACCTAGTGCAG | 4010 fluorescence intensity (a.u.)
CATAGATGGGCTCATCAGTAATGCTCCATATCAACACGACCGGAGTCACCTAGTGCAG | 35200 fluorescence intensity (a.u.)
CGGTGGTTTTGGCTGACGTGGCACCTATGTGGCAAATTTGCGGAGTCACCTAGTGCAG | 7870 fluorescence intensity (a.u.)
CTGTTATCTTTCAATAAACCAAGGGAATTTTAGTTTGTTCCGGAGTCACCTAGTGCAG | 33200 fluorescence intensity (a.u.)
CGTACAACGGGTGTGTGTTTGGAGCCTGTAGCATGTGGTGCGGAGTCACCTAGTGCAG | 4250 fluorescence intensity (a.u.)
AGAAAACCTACACCCCGGGCTTCCGTTGCAACGTGACAACCGGAGTCACCTAGTGCAG | 13300 fluorescence intensity (a.u.)
TCAGCGAATTGGTACGTACCCTTGTACGTGTTGACGCCATCGGAGTCACCTAGTGCAG | 3650 fluorescence intensity (a.u.)
CACTTTTATGACATTTTCAACCATACTATTTTCCTTAAAGCGGAGTCACCTAGTGCAG | 39800 fluorescence intensity (a.u.)
ATGCTATTATATAAGAGAAAATATAATGATGCTGGCCGTGCGGAGTCACCTAGTGCAG | 3240 fluorescence intensity (a.u.)
AACATATTAGAATATCGGTCTTAAATTAAATCCCATATAACGGAGTCACCTAGTGCAG | 29100 fluorescence intensity (a.u.)
TTTATGATAACTTTGAGTCATATCATTTTGGTAAGTCCTACGGAGTCACCTAGTGCAG | 3140 fluorescence intensity (a.u.)
GTGCCTGCTCGATCGAGTCGTGGCGGCGGCGGAGTCAACTCGGAGTCACCTAGTGCAG | 3370 fluorescence intensity (a.u.)
GTATGGGTTCGAGGAGTGATGTGGTGATGGGCAAACCCATCGGAGTCACCTAGTGCAG | 3300 fluorescence intensity (a.u.)
GCGCGCGCGGCGTTCGGGAGGAAGCGGAAGAGCGCGCCGGCGGAGTCACCTAGTGCAG | 47000 fluorescence intensity (a.u.)
TTCGTCCGTGCGTGCGTGCGTGCGCGACTCGCTCTCACACCGGAGTCACCTAGTGCAG | 10700 fluorescence intensity (a.u.)
CATTCTCCTTCTCTCTCGTACGGCTAGAGGTTGAAGACGACGGAGTCACCTAGTGCAG | 3760 fluorescence intensity (a.u.)
AGAATTCCGTGATACGCGCATACGCGTCGACAAGAGAAATCGGAGTCACCTAGTGCAG | 3280 fluorescence intensity (a.u.)
ATAAATACCAGCTTTCCAACCATCACTTATTCACTTGCCCCGGAGTCACCTAGTGCAG | 3740 fluorescence intensity (a.u.)
CGAAAATGATCTGACACTTATTCGAAAGCAACGTCACAAGCGGAGTCACCTAGTGCAG | 4300 fluorescence intensity (a.u.)

Sequence | binding signal
GACCCAAATGTCATAGAGACACGACGGTTCACATGTCATACGGAGTCACCTAGTGCAG | 3900 fluorescence intensity (a.u.)
AAGAATTAAAGAAGCCTTTATAAGAAGAGAAGGCCAAGCTCGGAGTCACCTAGTGCAG | 60800 fluorescence intensity (a.u.)
TTCCTCGCCAACGTAAGCCAATAACATTGTGACGCAATCTCGGAGTCACCTAGTGCAG | 5820 fluorescence intensity (a.u.)
CTCCGCAGTCGTAGGCCCACGCGAACCATTCCGTGTGCAACGGAGTCACCTAGTGCAG | 52000 fluorescence intensity (a.u.)
CTAATGGGACTGCTGCTACCCTATCTTTAGTCCGGGACTACGGAGTCACCTAGTGCAG | 3270 fluorescence intensity (a.u.)
AACCCTAGCCACTCTCGTTTCATTGGTCTGACTTATTGGGCGGAGTCACCTAGTGCAG | 14700 fluorescence intensity (a.u.)
CCCACGGGATTGTCGGTCCCTCGTTTTGGTGATGCAGGACCGGAGTCACCTAGTGCAG | 3570 fluorescence intensity (a.u.)
TTGTTTCACCGCTTACGCCACGTGCGCCGCTCAGCTGTATCGGAGTCACCTAGTGCAG | 9840 fluorescence intensity (a.u.)
CCCGTCGTTGTCCACCCCGTCCCATTCCACGACCGTCGTCCGGAGTCACCTAGTGCAG | 3390 fluorescence intensity (a.u.)
CATAGATCTTTTGACTAGGTTTTCGTTCCACGTGGCATCACGGAGTCACCTAGTGCAG | 12900 fluorescence intensity (a.u.)
ATAGCCCGTCCTCTTCATGGACCACGGTGTACAGCTTGCTCGGAGTCACCTAGTGCAG | 3980 fluorescence intensity (a.u.)
CCGAGCCACGTCGCGCCGCCGCCGCTGCTGTGCCGCCGCGCGGAGTCACCTAGTGCAG | 5650 fluorescence intensity (a.u.)
AGGTTGGTGATTCAGAGATGTCGAGACGTGTGTTCTTTTGCGGAGTCACCTAGTGCAG | 4270 fluorescence intensity (a.u.)
GCCCGTGCCAGGGCTGCTACCTCGGCACACTGGCCGGCACCGGAGTCACCTAGTGCAG | 3350 fluorescence intensity (a.u.)
TGGAGGCGACGTGGCGGTCGTTGACTCGTTGTGTGCTCGACGGAGTCACCTAGTGCAG | 7090 fluorescence intensity (a.u.)
AACAAATATCGTTCCTCGGTGTCGTCATCGTGTTTGGATCCGGAGTCACCTAGTGCAG | 6670 fluorescence intensity (a.u.)
GGCGAGCGCGGCGGAGGAGCGGCGGCGGGCGAGCGCGGCGCGGAGTCACCTAGTGCAG | 8450 fluorescence intensity (a.u.)
CCACGGGCTACAAAGCACGCGCGTCACTCGCTCTCGCGGCCGGAGTCACCTAGTGCAG | 4390 fluorescence intensity (a.u.)
TTTGAATCAAAGGAATGGATCTTATGGAATCCTATAAAATCGGAGTCACCTAGTGCAG | 40400 fluorescence intensity (a.u.)
TCAGGTGAAATCTGCTTCAGCCATATTCATTGGTAATCAGCGGAGTCACCTAGTGCAG | 3600 fluorescence intensity (a.u.)
CCGTTTCCGAATCTCGAGGCGCAAGAGGCCATCGAACGGCCGGAGTCACCTAGTGCAG | 38300 fluorescence intensity (a.u.)
